In ChEMBL document CHEMBL1961873, “Compounds: GSK PKIS; Assays: Nanosyn kinase panel” (2012) one finds inhibition data, which are given here for seven molecules.

In experiment [1] the target is Serine/threonine-protein kinase pim-2 (Homo sapiens) (UniProt Q9P1W9). The following applies: at 1 µM.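 Note: each value is a mean of the inhibition measurements against the kinase.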
In experiment [2] the target is Serine/threonine-protein kinase pim-3 (Homo sapiens) (UniProt Q86V86). The following applies: at 0.1 µM.
Experiment [3] has the same target. The following applies: at 1 µM.
The target in experiment [4] is T1, MAP kinase-activated protein kinase 5 (Homo sapiens) (UniProt Q8IW41).
T1 sequence (whole entry): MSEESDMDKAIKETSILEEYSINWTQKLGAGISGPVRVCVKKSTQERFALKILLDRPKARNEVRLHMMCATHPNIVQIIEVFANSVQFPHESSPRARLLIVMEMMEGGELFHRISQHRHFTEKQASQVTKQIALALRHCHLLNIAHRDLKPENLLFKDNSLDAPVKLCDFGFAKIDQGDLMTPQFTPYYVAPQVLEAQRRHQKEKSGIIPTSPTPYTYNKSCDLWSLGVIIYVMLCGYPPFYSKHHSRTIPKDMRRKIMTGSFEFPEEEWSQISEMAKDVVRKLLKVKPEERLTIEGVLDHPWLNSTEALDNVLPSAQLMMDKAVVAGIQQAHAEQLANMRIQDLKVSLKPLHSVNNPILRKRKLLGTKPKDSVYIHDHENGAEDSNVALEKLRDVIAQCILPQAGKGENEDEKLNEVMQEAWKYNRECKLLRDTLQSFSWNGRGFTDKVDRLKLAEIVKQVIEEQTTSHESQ
The following applies: at 0.1 µM.

Experiment [5] concerns the target T1, MAP kinase-activated protein kinase 5 (Homo sapiens). The following applies: at 1 µM.
Experiment [6] has as its target Serine/threonine-protein kinase SIK1 (Homo sapiens) (UniProt P57059). The following applies: at 0.1 µM.
The target is the same in experiment [7]. The following applies: at 1 µM.
The target of experiment [8] is Serine/threonine-protein kinase SIK2 (Homo sapiens) (UniProt Q9H0K1). The following applies: at 0.1 µM.
Serine/threonine-protein kinase SIK2 (Homo sapiens), sequence (Q9H0K1 whole entry, looked up): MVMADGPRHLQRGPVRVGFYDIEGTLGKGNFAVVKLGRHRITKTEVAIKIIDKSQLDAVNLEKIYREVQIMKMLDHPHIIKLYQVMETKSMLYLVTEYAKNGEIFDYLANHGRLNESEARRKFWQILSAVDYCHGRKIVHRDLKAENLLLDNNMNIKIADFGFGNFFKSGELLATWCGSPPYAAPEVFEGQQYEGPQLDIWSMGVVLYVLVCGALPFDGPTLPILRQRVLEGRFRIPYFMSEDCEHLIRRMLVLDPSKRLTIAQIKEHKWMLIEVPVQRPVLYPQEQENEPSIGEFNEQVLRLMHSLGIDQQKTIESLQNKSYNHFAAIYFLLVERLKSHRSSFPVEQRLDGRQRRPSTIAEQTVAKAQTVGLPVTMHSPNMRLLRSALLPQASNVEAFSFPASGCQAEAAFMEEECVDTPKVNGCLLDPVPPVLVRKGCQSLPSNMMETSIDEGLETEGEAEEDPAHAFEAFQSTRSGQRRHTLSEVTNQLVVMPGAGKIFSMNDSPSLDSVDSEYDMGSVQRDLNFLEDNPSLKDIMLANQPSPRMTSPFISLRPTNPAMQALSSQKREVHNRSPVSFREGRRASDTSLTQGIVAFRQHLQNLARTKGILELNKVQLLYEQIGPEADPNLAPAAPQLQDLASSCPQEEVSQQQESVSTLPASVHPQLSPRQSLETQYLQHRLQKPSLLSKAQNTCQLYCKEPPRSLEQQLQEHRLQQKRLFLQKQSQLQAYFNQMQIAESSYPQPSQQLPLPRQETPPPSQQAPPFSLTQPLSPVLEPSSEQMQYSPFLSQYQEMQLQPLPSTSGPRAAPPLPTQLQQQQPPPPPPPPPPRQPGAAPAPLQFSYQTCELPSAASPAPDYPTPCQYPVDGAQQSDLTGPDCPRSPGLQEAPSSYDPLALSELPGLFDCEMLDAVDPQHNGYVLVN
Experiment [9] shares this target. The following applies: at 1 µM.
In experiment [10] the target is T2, Serine/threonine-protein kinase TBK1 (Homo sapiens) (UniProt Q9UHD2).
T2 sequence (whole entry): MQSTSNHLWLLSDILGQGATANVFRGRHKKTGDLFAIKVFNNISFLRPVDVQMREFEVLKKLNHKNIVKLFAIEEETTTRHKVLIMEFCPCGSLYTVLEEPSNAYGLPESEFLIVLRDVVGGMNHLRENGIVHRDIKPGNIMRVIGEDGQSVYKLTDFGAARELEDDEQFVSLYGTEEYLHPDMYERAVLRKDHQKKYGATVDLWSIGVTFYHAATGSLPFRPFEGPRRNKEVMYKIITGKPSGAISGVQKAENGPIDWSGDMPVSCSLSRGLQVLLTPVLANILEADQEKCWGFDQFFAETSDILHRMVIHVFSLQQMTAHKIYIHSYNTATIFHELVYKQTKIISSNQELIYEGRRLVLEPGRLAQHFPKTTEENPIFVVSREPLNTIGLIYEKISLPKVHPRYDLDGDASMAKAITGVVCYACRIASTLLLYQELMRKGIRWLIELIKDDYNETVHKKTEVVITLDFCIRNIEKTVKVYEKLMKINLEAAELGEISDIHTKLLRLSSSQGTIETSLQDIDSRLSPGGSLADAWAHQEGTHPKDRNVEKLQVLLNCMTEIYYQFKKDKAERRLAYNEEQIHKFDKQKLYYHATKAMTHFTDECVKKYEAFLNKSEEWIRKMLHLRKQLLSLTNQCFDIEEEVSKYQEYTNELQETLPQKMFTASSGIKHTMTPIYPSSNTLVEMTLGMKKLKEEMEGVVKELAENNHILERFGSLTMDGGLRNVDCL
The following applies: at 0.1 µM.

For experiment [11], the target named is T2, Serine/threonine-protein kinase TBK1 (Homo sapiens). The following applies: at 1 µM.
The target of experiment [12] is T3, Testis-specific serine/threonine-protein kinase 1 (Homo sapiens) (UniProt Q9BXA7).
T3 sequence (whole entry): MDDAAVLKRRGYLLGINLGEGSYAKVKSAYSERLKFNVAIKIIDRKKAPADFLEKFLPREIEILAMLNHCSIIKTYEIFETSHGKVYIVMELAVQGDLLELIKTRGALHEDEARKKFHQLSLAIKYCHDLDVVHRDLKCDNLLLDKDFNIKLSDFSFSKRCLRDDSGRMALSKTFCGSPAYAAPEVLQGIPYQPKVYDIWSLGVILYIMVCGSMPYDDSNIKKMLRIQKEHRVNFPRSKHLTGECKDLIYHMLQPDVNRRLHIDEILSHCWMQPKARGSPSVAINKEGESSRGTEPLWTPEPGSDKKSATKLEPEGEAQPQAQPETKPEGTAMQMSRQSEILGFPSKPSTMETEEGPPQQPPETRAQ
The following applies: at 0.1 µM.

Experiment [13] deals with T3, Testis-specific serine/threonine-protein kinase 1 (Homo sapiens). The following applies: at 1 µM.
For experiment [14], the target named is T4, Testis-specific serine/threonine-protein kinase 2 (Homo sapiens) (UniProt Q96PF2).
T4 sequence (whole entry): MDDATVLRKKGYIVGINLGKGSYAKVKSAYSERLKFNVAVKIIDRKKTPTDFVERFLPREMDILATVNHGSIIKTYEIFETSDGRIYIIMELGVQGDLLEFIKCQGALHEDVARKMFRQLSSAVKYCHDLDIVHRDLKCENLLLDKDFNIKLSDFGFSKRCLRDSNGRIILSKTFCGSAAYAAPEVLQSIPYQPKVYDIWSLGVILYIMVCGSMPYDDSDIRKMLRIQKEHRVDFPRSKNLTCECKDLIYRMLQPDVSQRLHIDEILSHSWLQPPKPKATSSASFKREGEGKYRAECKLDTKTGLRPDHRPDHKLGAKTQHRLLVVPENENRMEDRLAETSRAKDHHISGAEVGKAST
The following applies: at 0.1 µM.

For experiment [15], the target named is T4, Testis-specific serine/threonine-protein kinase 2 (Homo sapiens). The following applies: at 1 µM.
The target in experiment [16] is Casein kinase I isoform alpha (Homo sapiens) (UniProt P48729). The following applies: at 0.1 µM.
Casein kinase I isoform alpha (Homo sapiens), sequence (P48729 2-337 limits assumed): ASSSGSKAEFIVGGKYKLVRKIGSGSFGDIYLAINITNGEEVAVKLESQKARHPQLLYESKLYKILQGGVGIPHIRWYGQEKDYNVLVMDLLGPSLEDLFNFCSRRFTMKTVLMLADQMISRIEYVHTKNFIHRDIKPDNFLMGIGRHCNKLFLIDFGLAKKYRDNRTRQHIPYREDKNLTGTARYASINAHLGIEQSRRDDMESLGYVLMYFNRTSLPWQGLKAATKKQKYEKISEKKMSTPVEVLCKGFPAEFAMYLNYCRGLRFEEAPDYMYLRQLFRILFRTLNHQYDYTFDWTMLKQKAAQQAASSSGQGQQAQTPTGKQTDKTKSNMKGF
For experiment [17] the target is unchanged. The following applies: at 1 µM.
Experiment [18] has as its target Casein kinase I isoform gamma-1 (Homo sapiens) (UniProt Q9HCP0). The following applies: at 0.1 µM.
Experiment [19] has the same target. The following applies: at 1 µM.
Experiment [20] has as its target Casein kinase I isoform gamma-2 (Homo sapiens) (UniProt P78368). The following applies: at 0.1 µM.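 Note: values are mean inhibition figures reported as part of the GSK PKIS dataset.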

As a reminder, the inhibition is the relative decrease from the control value, in per cent.

The structures appear in SMILES notation.

Casein kinase I isoform gamma-2 (Homo sapiens), sequence (P78368 whole entry, looked up, canonical isoform): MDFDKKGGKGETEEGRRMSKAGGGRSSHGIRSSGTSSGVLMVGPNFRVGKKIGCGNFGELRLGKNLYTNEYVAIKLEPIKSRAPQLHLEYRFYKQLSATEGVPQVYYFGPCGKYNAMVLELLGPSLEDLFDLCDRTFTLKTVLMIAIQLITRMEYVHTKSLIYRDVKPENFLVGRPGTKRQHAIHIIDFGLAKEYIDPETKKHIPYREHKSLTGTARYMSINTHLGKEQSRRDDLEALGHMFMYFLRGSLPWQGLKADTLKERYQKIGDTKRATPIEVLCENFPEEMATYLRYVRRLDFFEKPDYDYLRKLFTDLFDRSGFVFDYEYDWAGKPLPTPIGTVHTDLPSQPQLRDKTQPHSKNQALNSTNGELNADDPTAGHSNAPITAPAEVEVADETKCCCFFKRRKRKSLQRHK
Serine/threonine-protein kinase pim-2 (Homo sapiens), sequence (Q9P1W9 whole entry, looked up): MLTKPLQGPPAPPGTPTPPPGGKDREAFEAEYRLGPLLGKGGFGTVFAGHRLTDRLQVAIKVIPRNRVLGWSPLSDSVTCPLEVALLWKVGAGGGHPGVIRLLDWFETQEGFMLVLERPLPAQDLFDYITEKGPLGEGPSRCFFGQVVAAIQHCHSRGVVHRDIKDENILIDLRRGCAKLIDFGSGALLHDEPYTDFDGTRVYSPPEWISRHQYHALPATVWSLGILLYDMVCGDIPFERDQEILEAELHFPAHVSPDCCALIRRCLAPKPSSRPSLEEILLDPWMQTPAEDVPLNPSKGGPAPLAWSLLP
Serine/threonine-protein kinase SIK1 (Homo sapiens), sequence (P57059 whole entry): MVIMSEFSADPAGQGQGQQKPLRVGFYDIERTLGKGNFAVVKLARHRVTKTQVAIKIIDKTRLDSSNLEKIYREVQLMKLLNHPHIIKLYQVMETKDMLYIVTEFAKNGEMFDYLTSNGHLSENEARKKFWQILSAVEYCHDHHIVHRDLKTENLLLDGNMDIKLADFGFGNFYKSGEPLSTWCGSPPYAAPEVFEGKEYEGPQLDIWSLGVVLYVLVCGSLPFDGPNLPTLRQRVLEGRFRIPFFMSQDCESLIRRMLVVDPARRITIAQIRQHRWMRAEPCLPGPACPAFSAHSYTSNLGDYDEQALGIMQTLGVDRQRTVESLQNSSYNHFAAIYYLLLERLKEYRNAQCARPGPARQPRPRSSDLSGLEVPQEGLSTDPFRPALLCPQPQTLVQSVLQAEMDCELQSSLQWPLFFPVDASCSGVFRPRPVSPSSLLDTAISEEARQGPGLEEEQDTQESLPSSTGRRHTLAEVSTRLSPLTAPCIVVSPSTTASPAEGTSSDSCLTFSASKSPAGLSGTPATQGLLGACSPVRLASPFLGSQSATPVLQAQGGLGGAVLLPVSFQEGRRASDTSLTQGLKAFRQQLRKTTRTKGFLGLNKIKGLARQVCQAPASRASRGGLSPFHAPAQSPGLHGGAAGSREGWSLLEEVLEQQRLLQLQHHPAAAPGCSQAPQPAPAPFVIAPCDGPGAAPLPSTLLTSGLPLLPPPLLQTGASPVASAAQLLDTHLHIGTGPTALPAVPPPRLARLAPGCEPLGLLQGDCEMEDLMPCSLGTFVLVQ
Casein kinase I isoform gamma-1 (Homo sapiens), sequence (Q9HCP0 whole entry, looked up, canonical isoform): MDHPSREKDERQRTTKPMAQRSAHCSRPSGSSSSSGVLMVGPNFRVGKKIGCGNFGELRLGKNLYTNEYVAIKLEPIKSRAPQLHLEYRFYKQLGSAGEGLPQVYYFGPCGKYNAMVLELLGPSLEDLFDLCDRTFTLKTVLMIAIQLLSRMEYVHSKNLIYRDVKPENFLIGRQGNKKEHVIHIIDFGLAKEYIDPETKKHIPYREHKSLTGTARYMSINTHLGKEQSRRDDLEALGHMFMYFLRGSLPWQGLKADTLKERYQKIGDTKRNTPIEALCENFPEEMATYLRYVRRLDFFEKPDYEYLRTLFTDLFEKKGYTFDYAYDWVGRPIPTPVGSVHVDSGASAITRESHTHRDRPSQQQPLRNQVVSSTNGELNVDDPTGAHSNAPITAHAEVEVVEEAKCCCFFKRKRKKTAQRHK

Turning to `CCn1c(-c2nonc2N)nc2ccc(F)cc21`, the inhibition in [1] is 0.34%; in experiment [2] it was -0.77%; in experiment [3], 4.99%; in experiment [4], 2.78%; in [5], 4.45%; in [6] it was 4.96%. Further, the inhibition in [7] is 8.41%; in experiment [8] it was 7.14%; in [9] it was 12.5%; in [10], 5.18%; in experiment [11], 4.44%; in experiment [12], 5.02%. The inhibition in [13] amounted to 7.33%; in [14], 2.94%; in [15], 4.64%; in experiment [16], 3.7%; in experiment [17], 4.99%; in experiment [18], 4.91%. Moreover, the inhibition was 5.86% in [19] and 5.17% in experiment [20].

Regarding `c1ccc(Cc2nc3ccc(Nc4ncnc5ccccc45)cc3[nH]2)cc1`, the inhibition in [1] is 0.02%; in experiment [2], 0.69%; in experiment [3], 3.67%; in [4], 1.42%; in experiment [5] it was 1.52%; in [6], 3.13%. In addition, the inhibition amounted to 5.43% in experiment [7]; 2.47% in experiment [8]; 7.91% in [9]; 3.57% in [10]; 5.54% in experiment [11]; 0.97% in experiment [12]. Also, the inhibition in experiment [13] is 2.75%; in [14], -0.59%; in [15], 4.11%; in experiment [16], 8.25%; in experiment [17], 7.49%; in experiment [18] it was 2.6%. Moreover, the inhibition in [19] came to 6.23%; in experiment [20] it was 2.94%.

Turning to `Cc1ccc2c(c1)/C(=N/Nc1ccc(S(N)(=O)=O)cc1)C(=O)N2`, the inhibition in experiment [1] is 1.85%; in [2] it was -0.58%; in experiment [3], -0.92%; in [4], 0.02%; in [5], -2.03%; in experiment [6], 1.14%. The inhibition in experiment [7] was 1.4%; in experiment [8] it was -5.87%; in experiment [9] it was 10.4%; in [10], -2.1%; in experiment [11] it was 6.6%; in experiment [12], -0.94%. For the same molecule, the inhibition in [13] was 0.43%; in experiment [14] it was -0.24%; in experiment [15], -1.16%; in [16], 0.07%; in experiment [17], -0.4%; in [18], 0.78%. The inhibition in [19] turned out to be 1.26%; in experiment [20], 0.31%.

For the molecule `CS(=O)(=O)Nc1cccc(-c2ccc3c(NC(=O)C4CC4)n[nH]c3c2)c1`, the inhibition in [1] is 1.38%; in experiment [2], -0.62%; in experiment [3] it was -2.53%; in experiment [4], 0.1%; in experiment [5], -1.16%; in [6], -0.72%. Also, the inhibition in experiment [7] was 5.25%; in [8], -2.65%; in experiment [9] it was 9.32%; in experiment [10], -0.1%; in experiment [11], 3.56%; in experiment [12], 1.06%. The inhibition in experiment [13] was 0.45%; in experiment [14], 0.02%; in experiment [15], -1.13%; in experiment [16] it was 1.72%; in experiment [17], 1.75%; in [18] it was 0.64%. For the same molecule, the inhibition in experiment [19] is 3.47%; in experiment [20], -0.83%.

Take `COC(=O)c1cncc(/C=C/c2c(C)cc(O)cc2C)c1`: the inhibition in experiment [1] came to 0.09%; in experiment [2], 0.93%; in experiment [3] it was 3.35%; in [4], 1.73%; in [5], 2.57%; in experiment [6] it was 19.2%. In addition, the inhibition turned out to be 84.3% in experiment [7]; 5.81% in [8]; 20% in [9]; 1.26% in [10]; 3.98% in [11]; 2.95% in [12]. The inhibition in [13] was 5.68%; in [14] it was 0.9%; in experiment [15] it was 0.8%; in experiment [16], 1.49%; in experiment [17], 4.06%; in [18] it was 3.02%. The inhibition stood at 4.65% in [19] and 2.68% in [20].

As to `Cc1cc(Cl)cc2c1NC(=O)C2=NNc1ccc(S(N)(=O)=O)cc1`, the inhibition is 0.51% in experiment [1]; 0.42% in experiment [2]; 2.98% in [3]; 1.54% in [4]; 2.85% in experiment [5]; 1.46% in experiment [6]. Besides, the inhibition in experiment [7] is 4.61%; in experiment [8], 5.46%; in experiment [9], -2.05%; in experiment [10] it was 1.17%; in experiment [11] it was 1.59%; in [12], 4.21%. The inhibition is 4.86% in [13]; 2.71% in [14]; 5.17% in [15]; 1.05% in experiment [16]; 0.59% in experiment [17]; 1.63% in experiment [18]. In addition, the inhibition in experiment [19] amounted to 1.59%; in [20] it was 1.66%.

With `COc1cccc(-n2ncc3c(N/N=C/c4ccc(C)cc4)ncnc32)c1`, the inhibition stood at 0.75% in experiment [1]; 2.2% in [2]; 8.3% in experiment [3]; 1.88% in experiment [4]; 2.22% in experiment [5]; 7.95% in [6]. The inhibition in experiment [7] came out at 12.6%; in experiment [8] it was 8.99%; in experiment [9], 14.7%; in [10], 2.64%; in experiment [11] it was 5.4%; in [12], 5.91%. In addition, the inhibition came out at 15.2% in [13]; 2.36% in experiment [14]; 3.89% in [15]; 3% in experiment [16]; 8.69% in experiment [17]; 6.44% in experiment [18]. The inhibition in experiment [19] was 11.2%; in experiment [20], 6.88%.
